In PubChem BioAssay (NCATS):
Values joined by “and” are separate entries in the source; they are usually repeats but may differ in a detail not shown here. Equal entries are not always repeated. Inconclusive results are not listed. A call without a number means that no potency is given here. Unmarked numbers belong to inactive results. Active and inactive are the calls of the source. The call rests on the fitted dose curve; in most records, active means well fitted cell-killing curve with a large enough effect; inconclusive means small, poorly fitted or top-dose-only effect; inactive means flat fitted curve, though single readings scatter.

Columns and labels:
[1] = Cellular viability qHTS for adrenocortical cancer (ACC) cell line SW-13 (AID 1963989); conditions: SW-13 ACC cells viability, CellTiter-Glo, 48 h; activity (max response): active compounds read low;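 further: cells grown in serum-free medium with ITS supplement; nearly all actives have a fitted effect of over 65% in size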
In short: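 IC50 and maximal-response values come from four-parameter logistic fits of titration data. SW-13 cells in serum-free medium received compounds (up to 46 uM final) for 48 h before CellTiter-Glo luminescence.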

[2] = Cellular viability qHTS for adrenocortical cancer (ACC) cell line NCI-H295R (AID 1963990); further: nearly all actives have a fitted effect of over 60% in size
In short: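 Adrenocortical carcinoma cells, suspended at 300 000 cells/mL in serum-free DMEM plus ITS, rested overnight before pin transfer of compound. After two days' incubation, ATP-dependent luminescence was recorded and curve-fitted.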

Row | SMILES | activity (max response) [1] | Potency [2]
1 | Cn1c(-c2ccccc2C(F)(F)F)nnc1C12CCC(c3noc(C4CC(F)(F)C4)n3)(CC1)CC2 | -6.22% | inactive
2 | CCN(CC)CCNC(=O)COc1ccc(OC)cc1 | -8.99% | inactive
3 | CC(=O)N1CCN(c2ccc(NC(=O)Cc3cnc(-c4ccnc(F)c4)c(C)c3)nc2)CC1 | 4.66% | inactive
4 | COCCCc1sc(-c2ccccc2)nc1C(=O)Nc1ccccc1-c1nc2cc(CN3CCCC3)cnc2s1 | -19.6% | inactive
5 | CCCCOCCOCCOCc1cc2c(cc1CCC)OCO2 | 0.496% and -9.13% | inactive
